Test results as given in PubChem BioAssay.

Each compound was assayed against Calmodulin-1 (Homo sapiens) (UniProt P0DP23) (assay: small molecules binding Ca-loaded calmodulin-1 – biochemical, small-molecule microarray, Cy5-labelled CALM1, plus calcium, artefact control for SMM control-protein annotation, profiling panel (AID 1112;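 note: score merges spot fluorescence with signal to noise from triplicate slides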)). Conditions: Cy5-CALM1 binding fluorescence, higher = more signal.
Compound `C=C(/C(=C/C[C@@H](OC(=O)c1ccncc1)c1ccc(CO)o1)c1cnc2ccccc2c1)C(C)C` has a composite z-score of -0.116. Compound `CCCNC(=O)[C@@]1(Sc2ccc(C)cc2)CC(=O)N(Cc2ccccc2Cl)[C@@H]1c1ccc(CO)cc1` has a composite z-score of 1.03. `COC(=O)Cn1c(C(=O)N2CCCC2)cc2c1C[C@H]1CN(C(=O)c3ccccc3)[C@@](Cc3ccccc3)(C(=O)OC)[C@@H]21` gave a composite z-score of 0.589. In the case of `NC(=O)NCC#Cc1ccc2c(c1)[C@]1(C(=O)N2)[C@H](C(=O)N2CCCCCCC2)[C@H]2C(=O)O[C@H](c3ccccc3)[C@H](c3ccccc3)N2[C@@H]1c1ccccc1OCCO`, the composite z-score is reported as 1.69. For `Cc1ccc(S[C@]2(C(=O)NCCCN(C)C)CC(=O)N(C3CCCCC3)[C@@H]2c2ccc(CO)cc2I)cc1`, the composite z-score was 0.49. For `CCN1C(C)=C(C(=O)OC)[C@@H](c2ccccc2)N2C(=O)[C@@]3(C(=O)OC)O[C@@]12[C@@H]1C(=O)N(C)C(=O)[C@@H]13`, the composite z-score was -0.686. For `CO[C@H]1COC(=O)[C@H](C)NC(=O)CC=C[C@@H](C)[C@H](NS(=O)(=O)c2ccc(C)cc2)COC(=O)CC=C[C@@H]1C`, the composite z-score was -1.46. `Cc1ccc(S(=O)(=O)N[C@H]2COC(=O)CC=C[C@H](C)COC(=O)N[C@@H](C)C(=O)CC=C[C@@H]2C)cc1` gave a composite z-score of -1.39. With `CN1C2C=C(c3ccc(CO)cc3)C(C3C(=O)N(C(N)=O)C(=O)C32)C1c1cccs1` (stereo unspecified) the composite z-score was 0.47. For `CCCC=C(CCC)[C@@H](NS(=O)(=O)c1ccc(C(F)(F)F)cc1)c1ccc(-c2ccccc2)cc1`, the composite z-score was 0.878. `CO[C@H]1COC(=O)[C@@H](C)NC(=O)CC=C[C@@H](C)[C@H](OC)COC(=O)CC=C[C@@H]1C` was tested, and the composite z-score was -2.99. With `C=CCC(OC(C)=O)[C@@H]1[C@@H](N(Cc2cc3ccccc3o2)C(=O)Cc2ccc(F)cc2)c2cc(OCCCO)ccc2N1C(=O)c1ccc(-c2ccccc2)cc1` (stereo partly specified) the composite z-score was 1.14. `Cc1ccc(N2C(=O)c3ccccc3[C@@H](C(=O)NCc3ccccc3)[C@@H]2c2ccc(CO)cc2)nc1` showed a composite z-score of -0.313. Work on `CCCC[C@@H]1C[C@H]1[C@@H](NC(=O)c1ccccc1)c1ccccc1C(F)(F)F` yielded a composite z-score of 1.09. Compound `CN1C(=O)C2C=CC(C(O)c3ccc(N(C)C)cc3)N(Nc3ccc([N+](=O)[O-])cc3[N+](=O)[O-])C2C1=O` (stereo unspecified) has a composite z-score of 0.697. `O=C1C2C=CC(C(O)C#Cc3ccccc3)N(Nc3ccccc3)C2C(=O)N1c1ccccc1` (stereo unspecified) showed a composite z-score of 0.373. In the case of `Cc1ccc(S[C@]2(C(=O)NCCN3CCOCC3)CC(=O)N(C3Cc4ccccc4C3)[C@@H]2c2ccc(CO)cc2I)cc1`, the composite z-score is reported as -0.0474. For `O=C1O[C@@H](c2ccccc2)[C@@H](c2ccccc2)N2[C@@H](c3ccc(O)cc3)[C@]3(C(=O)Nc4ccccc43)[C@@H](C(=O)N3CCN(c4ncccn4)CC3)[C@H]12`, the composite z-score was 1.09. Work on `C=CC[C@]1(C(=O)NCC(O)CO)N=C(c2ccc(OCCCO)cc2)O[C@H]1c1ccccc1` (stereo partly specified) yielded a composite z-score of 1.12. In the case of `CC[C@@H]1C=C(C(=O)O)[C@H](c2ccccc2)N1S(=O)(=O)c1ccc([N+](=O)[O-])cc1`, the composite z-score is reported as 0.202. `CN1CCC(CCCO)=CC1C1CC1` (stereo unspecified) gave a composite z-score of -1.36. Work on `C=CC[C@]1(C(=O)N2CCCCC2)N=C(c2ccc(OCCCO)cc2)O[C@H]1c1ccccc1N=[N+]=[N-]` yielded a composite z-score of 0.994. Compound `COc1cccc([C@@H]2[C@@H](C)CC[C@H]3C(=O)N4[C@H](c5cccc(OC)c5)[C@@H](C)CC[C@H]4C(=O)N23)c1` has a composite z-score of -0.781. Work on `COCCOC(=O)N1C(=O)[C@@]2(c3cc(C#CC4=CCCCC4)ccc31)[C@H](c1ccc(O)cc1)N1[C@H](c3ccccc3)[C@H](c3ccccc3)OC(=O)[C@H]1[C@@H]2C(=O)N1CCCCCCC1` yielded a composite z-score of 0.716. Work on `C=CCC(OC(C)=O)[C@@H]1[C@@H](N(Cc2cccc3ccccc23)C(=O)c2ccc(C)cc2)c2cc(OCCCO)ccc2N1C(=O)c1ccc(-c2ccccc2)cc1` (stereo partly specified) yielded a composite z-score of -0.065. Compound `C=CCN1C(=O)[C@]2(O[C@H](CCn3cc(CCO)nn3)[C@@H]([Si](C)(C)c3ccc(OC)cc3)[C@@H]2C)c2cc(NC(=O)c3ccc(OC)cc3)ccc21` has a composite z-score of 0.336. In the case of `CC(=O)NCCCC[C@@H]1NC(=O)[C@@H]2C[C@H](C(=O)NCCCCCCN(C)C)[C@H](c3ccc(O)cc3)N2C1=O`, the composite z-score is reported as -1.14. `CO[C@@H]1COC(=O)[C@H](COCc2ccccc2)NC(=O)CC=C[C@@H](C)[C@H](OC)COC(=O)[C@H](COCc2ccccc2)NC(=O)CC=C[C@H]1C` was tested, and the composite z-score was -1.01. `COCCOC(=O)N1C(=O)[C@@]2(c3ccccc31)[C@H](C(=O)N1CCc3cc(OC)c(OC)cc3C1)[C@H]1C(=O)O[C@H](c3ccccc3)[C@H](c3ccccc3)N1[C@@H]2c1ccccc1OCCO` was tested, and the composite z-score was 0.868. `C=C(CCCC)/C(=C/C[C@@H](OC(=O)c1ccncc1)c1cccc(OCCO)c1)c1cc(C(=O)OC)ccc1OC` was tested, and the composite z-score was -0.732. `C#CCCCON=C1C[C@@H](O)[C@@H](O)[C@@H]2[C@@H]3C(=O)N(Cc4ccc5c(c4)OCO5)C(=O)[C@@H]3CC[C@@H]12` was tested, and the composite z-score was -0.19.
